Rows were chosen to be rich in hits. Some 6.6% of all compounds tested hit in one or more screens of this group.
KB-3-1 cytotox = KB-3-1 parental cell cytotoxicity. hit rate 1.4% among 400,000. Potency, µM (titrated, usually from 46.1 µM), hits mostly cytotoxic. KB-3-1 viability, CellTiter-Glo ATP luminescence, 72 h. AID 1347075; further: on the % scale 0 is the no-effect control and ±100 the full control effect; nearly all actives have a fitted effect of over 60% in size
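Cytotoxicity measured as CellTiter-Glo luminescence after 72 h at 37 C. Compound titrations were pinned onto drug-naive KB-3-1 parental adenocarcinoma cells grown in DMEM with 10% FBS, and normalized data fitted to concentration-response curves.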
PTAP TSG101 blk = blocks PTAP/TSG101 interaction to inhibit HIV-1 budding; Potency, µM (top dose mostly 115 µM), for inactives: top-dose activity change, negative = inhibition, hits mostly inhibitors; 340,000 tested, under 10 active; Q99816; Fluorescence polarization, FITC-PTAP peptide / Tsg101 binding; AID 493005; active means well fitted inhibition curve with a large enough effect in the main read-out, with a control signal flat, not every such curve was filed as active; inconclusive means small, poorly fitted or top-dose-only effect, or effect the other way, or a change in a side signal; inactive means no such curve, though single readings can be large or run the other way; further: % of control where 0% means no effect
Target sequence (Q99816 whole entry, looked up): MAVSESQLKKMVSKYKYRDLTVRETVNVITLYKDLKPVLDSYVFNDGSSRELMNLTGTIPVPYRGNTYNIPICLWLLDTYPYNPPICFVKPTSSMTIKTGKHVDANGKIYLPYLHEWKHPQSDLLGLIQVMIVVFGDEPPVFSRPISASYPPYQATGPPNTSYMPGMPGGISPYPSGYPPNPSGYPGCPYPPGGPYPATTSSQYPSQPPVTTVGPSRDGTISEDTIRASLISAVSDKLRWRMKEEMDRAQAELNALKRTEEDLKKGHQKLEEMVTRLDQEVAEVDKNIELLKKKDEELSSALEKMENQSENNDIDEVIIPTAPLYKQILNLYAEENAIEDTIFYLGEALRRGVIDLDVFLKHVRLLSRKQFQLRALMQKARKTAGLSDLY
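Compounds were pin-transferred onto Tsg101 binding domain (10 uM final) in HEPES pH 7.5 buffer, then FITC-PTAP peptide was added at 50 nM final. After 20 min at RT, polarization reported peptide displacement across a qHTS concentration series.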
RGS4 inh = human RGS4 inhibition. Transcreener GDP fluorescence polarization, RGS4-accelerated GTP hydrolysis. AID 504845. P49798. hit rate 0.039% among 390,000. Potency, µM (titrated, usually from 114 µM), inactives show at the top dose activity change, negative = inhibition, hits mostly inhibitors; further: on the % scale 0 is the no-effect control and ±100 the full control effect; nearly all actives have a fitted effect of over 75% in size
Target sequence (P49798 whole entry, looked up): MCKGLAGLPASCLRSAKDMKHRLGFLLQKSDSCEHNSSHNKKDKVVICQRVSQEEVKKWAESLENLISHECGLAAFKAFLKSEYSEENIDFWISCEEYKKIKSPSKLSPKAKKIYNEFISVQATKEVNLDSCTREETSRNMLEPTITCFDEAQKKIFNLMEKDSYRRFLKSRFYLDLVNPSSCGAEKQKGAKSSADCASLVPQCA
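MLSMR compounds (23 nl, pin-transferred) preincubated 10 min at room temperature with a 500nM (2x) first reagent, then RGS4 at 900nM (2x) plus Transcreener GDP mix added; fluorescence polarization (620/688 nm) read before and after 90 min at 30 °C.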
KB-V1 cytotox = KB-V1 MDR subline cytotoxicity; KB-V1 MDR cells viability, CellTiter-Glo, 72 h; Potency, µM (top dose mostly 46.1 µM), actives largely listed as cytotoxic; hit rate 3.4% among 400,000; further: on the % scale 0 is the no-effect control and ±100 the full control effect; nearly all actives have a fitted effect of over 60% in size
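Compound-treated KB-V1 multidrug-resistant cells, 72 h, 37 degrees C; viability by CellTiter-Glo. Fitted qHTS curves give the values.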
MCF10A rerep = DNA re-replication induction in MCF 10a cells; Potency, µM (top dose mostly 46.1 µM), for inactives: top-dose activity, positive = re-replication, usual class: activators; MCF 10A DNA re-replication, Hoechst nuclear intensity, 48 h; AID 624296; hit rate 2.9% among 350,000; further: % of control where 0% means no effect; nearly all actives have a fitted effect of over 50% in size
SW480 rerep = DNA re-replication induction in SW480 cells; SW480 DNA re-replication, Hoechst DNA content imaging, 48 h; Potency, µM (top dose mostly 46.1 µM), inactives show at the top dose re-replication activation, hits mostly activators; hit rate 1.8% among 340,000; further: % of control where 0% means no effect; nearly all actives have a fitted effect of over 55% in size
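First, 250 cells per well were seeded. Next, compound or vehicle (23 nL) was pinned in, plates sat 48 hr at 37 C. Finally Hoechst was added for 40 min before fluorescence scanning.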
Starred values were filed as active, the others as inactive; i = inactive; ? = inconclusive; . = no result shown; ! = repeats disagree; [ ] = dose if it differs, or a comment. Unless noted, the call rests on the fitted dose curve; in most records, active means well fitted curve in the direction sought with a large enough effect; inconclusive means small, poorly fitted or top-dose-only effect, or another doubt; inactive means no such curve, though single readings can be large; an effect the other way counts as inactive or inconclusive. Potency means the concentration at half of the fitted maximal effect.

SMILES | KB-3-1 cytotox | PTAP TSG101 blk | RGS4 inh | KB-V1 cytotox | MCF10A rerep | SW480 rerep
Cc1cc2ncn(-c3ncnc4sc(C)c(C)c34)c2cc1C | i | -13% | 19% | i | -3% | -3%
COc1ccc(N=Nc2c(C)n[nH]c2C)cc1 | ? | -9% | 8% | ? | ? | -2%
COC(=O)c1ccc(SCC(=O)N2CCC(C)CC2)c([N+](=O)[O-])c1 | i | 2% | 10% | 15µM* | 4% | -31%
CC1CCC(C(=O)NC(C(=O)OCC(=O)c2ccc(Br)cc2)C(C)C)CC1 (configuration not stated) | i | . | 1% | i | . | .
CCC(C(=O)NCc1ccco1)N(C(=O)CNS(=O)(=O)c1ccccc1)c1ccc(OC)cc1 (configuration not stated) | i | 0% | -25% | 23µM* | ? | 3%
O=C1CCNc2ccc(-c3ccccc3)cc21 | i | ? | 16% | i | 23µM* | 26%
O=C(CCCCn1c(=O)c2ccccc2n(Cc2ccccc2Cl)c1=O)NCc1ccc2c(c1)OCO2 | i | . | 29% | ? | . | .
c1ccc(Cn2sc(=Nc3ccccc3)nc2-c2ccccc2)cc1 | ? | . | 12% | i | . | .
CCOc1ccc(S(=O)(=O)N(CC(=O)NCCSc2ccccc2)c2ccccc2)cc1 | i | . | 18% | i | . | .
CC(=O)O[C@@H]1C[C@H]2C(C)(C)C(=O)C=C[C@]2(C)[C@H]2CC[C@@]3(C)[C@H](c4ccoc4)OC(=O)[C@H]4O[C@]43[C@@]21C | ? | 1% | 2% | ? | ? | 4.1µM*
Cc1ccc(-c2nc3cc(C(C)C)ccc3o2)cc1NC(=O)c1cc([N+](=O)[O-])ccc1N1CCOCC1 | i | . | -18% | i | . | .
COc1cc2ncc3c(-c4ccccc4)nn(CC(=O)NC4CCCCC4)c3c2cc1OC | i | . | -5% | i | . | .
CCOC(=O)C1=C(COC(=O)/C=C/c2ccc(OC)c(OC)c2)NC(=O)NC1C (configuration not stated) | i | -2% | 15% | i | 0% | 3%
Cc1nc(N2CCCC2)c2c(C(=O)Nc3ccc(C)c(Cl)c3)c(C)oc2n1 | . | . | -7% | . | . | .
CCOC(=O)CCN(c1ccccc1)S(=O)(=O)c1cc(-c2cc(C)no2)ccc1C | . | . | 3% | . | . | .
O=C(c1ccc(-n2c(SCc3cc(F)ccc3F)nc3ccccc3c2=O)cc1)N1CCOCC1 | ? | -10% | 14% | 0.65µM* | 10% | ?
CCCN1CCc2c(sc3nc(SC)n(-c4ccccc4)c(=O)c23)C1 | i | 0% | -10% | i | 18µM* | ?
CCOC(=O)c1c(C)[nH]c(C)c1S(=O)(=O)NCC(=O)N1CCN(c2cc(Cl)ccc2C)CC1 | i | . | 16% | i | . | .
N#C/C=C/C(=C\Nc1ccc(Cl)cc1)S(=O)(=O)c1ccccc1 | i | -9% | -3%[56.9 µM] | i | ? | 8%
COC(=O)CC(=O)CSc1nc2cc(C(=O)NCC(C)C)ccc2c(=O)n1CCc1ccccc1 | i | . | ? | i | . | .
CC(=O)N1CCc2cc(S(=O)(=O)NCCC(=O)N3CCc4ccccc4C3)ccc21 | ? | -3% | 13% | 23µM* | 2% | 0%
Cc1ccc(Cl)cc1NC(=O)Cn1c(=O)n(CCCS(=O)(=O)C2CCCCC2)c(=O)c2ccccc21 | i | . | 4% | i | . | .
CCC(CC)c1nnc(NC(=O)c2ccc([N+](=O)[O-])cc2)s1 | i | 1% | -8% | 21µM* | -1% | -5%
COc1ccc(CN(C(=S)Nc2ccccc2)C2CC(=O)N(c3ccccc3)C2=O)cc1 (configuration not stated) | i | -1% | -40% | 4.6µM* | ? | -1%
Cc1ccc(NC(=O)NC2(C(=O)NCc3ccccc3)CCCCC2)cc1 | i | -6% | 11% | i | 7% | -7%
SMILES | KB-3-1 cytotox | PTAP TSG101 blk | RGS4 inh | KB-V1 cytotox | MCF10A rerep | SW480 rerep
CCC(=O)N/C(N)=N/c1nc(C)c2cc(C)c(C)cc2n1 | i | 1% | 20% | i | -2% | ?
CC(=O)Nc1ccc(/C=C/c2ccncc2)cc1 | ? | . | . | i | . | .
CCn1ncc(/C=C/C(=O)Nc2c(C)nn(Cc3ccc(Cl)cc3Cl)c2C)c1C | i | -1% | -3% | i | 4% | 10µM*
CC(C)(C)C(=O)Nc1sc2c(c1-c1nc3ccccc3[nH]1)CCCC2 | i | -1% | 9% | i | 13µM* | 2%
CCc1ccc(Sc2cc(C(=O)O)c3ccccc3n2)cc1 | . | . | 6% | . | . | .
COc1ccc(C)cc1NS(=O)(=O)c1ccc(-c2cnc(C3CC3)o2)cc1 | 0.21µM* | -1% | 2% | ? | ? | 0.13µM*
CSC1=NC(C(Cl)(Cl)Cl)N=C(c2ccc(C)cc2)N1 (configuration not stated) | 1µM* | -3% | 2% | 1.3µM* | 1.8µM* | ?
CC(C)NC(=O)CSc1cn(CC(=O)N2CCCCCC2)c2ccccc12 | . | . | 1% | . | . | .
CCOc1ccccc1C(=O)N(Cc1ccco1)Cc1ccccc1F | . | . | -38% | . | . | .
CC(/C=C1\SC(=S)N(NC(=O)c2ccccc2C)C1=O)=C\c1ccccc1 | i | -1% | -19% | i | 10µM* | -15%
CC1(C(=O)NCc2cccs2)Cc2c(-c3ccccc3)ccnc2O1 (configuration not stated) | 5.8µM* | . | . | ? | . | .
COC(=O)c1c(C)[nH]c(C(=O)C(C)OC(=O)C2CC2C)c1C (configuration not stated) | i | -2% | -14% | i | 8% | -4%
Cc1ccccc1NC(=O)c1ccc(CN2CCc3ccccc3C2)cc1 | 10µM* | -1% | 18% | ? | ? | -2%
CC1Cc2ccccc2N1C(=O)CSc1nnc(CNc2ccccc2)o1 (configuration not stated) | ? | -5% | -4% | 16µM* | -3% | -2%
Cc1ccc(C2=NN(C(=O)CSc3nc4ncc(Cl)cc4[nH]3)C(c3ccco3)C2)cc1 (configuration not stated) | i | -4% | -21% | i | 5% | 3%
CCOC(=O)c1c(-c2ccc(-c3ccccc3)cc2)csc1NC(=O)c1cccc(N2C(=O)CCC2=O)c1 | i | -6% | -11% | ? | 15% | -4%
Cc1cccc(N2CCN(C(=O)c3ccnn3C)CC2)c1C | i | -3% | -21% | i | -1% | -2%
Cc1ccccc1S(=O)(=O)N1[C@@H](c2ccc(Cl)cc2)C(C(=O)O)=CC[C@H]1c1ccc(Cl)cc1 | i | -3% | 23% | i | 16µM* | 2%
O=C(O)COc1ccccc1C(Nc1cccnc1)c1cc(Cl)c2cccnc2c1O (configuration not stated) | i | -9% | ? | i | 9.2µM* | 15%
Cc1sc2nc(C3CC3)nc(N3CCN(C(=O)c4ccc(Cl)cc4)CC3)c2c1C | ? | -2% | -21% | 18µM* | ? | 7%
CN(C)C(=O)CSc1nc2ccc(N3C(=O)c4ccccc4C3=O)cc2s1 | i | 1% | -49% | i | -2% | -13%
CCCN(CCC)S(=O)(=O)c1ccc(C(=O)N2CCn3c4c(c5cc(C)ccc53)CCCC42)cc1 (configuration not stated) | i | . | -10% | i | . | .
CCN(CC)c1ccc(NC(=O)CCc2nc3cccnc3n2Cc2cccs2)c(C)c1 | i | . | 1% | i | . | .
Cc1cccc(NC(=O)C(=O)NCCc2sc(-c3ccccc3)nc2C)c1C | i | . | -13% | i | . | .
COc1cc(Cn2c(N)c(C#N)c3nc4ccccc4nc32)cc(OC)c1 | i | -7% | 20%[11.4 µM] | i | 4.6µM* | 8.2µM*
O=C(/C(=C/O)N=Nc1ccccc1)c1ccco1 | i | -3% | -5% | i | 15µM* | ?
O=C(Nc1c2c(nn1-c1ccc(Cl)cc1)CS(=O)(=O)C2)c1cccc(Cl)c1 | i | . | 20% | ? | . | .
